What all share (conditions): concentration: 10 µM; 24 h
The subject of test [1] is HCC1569. Kind of test: cell number relative to DMSO (% of DMSO); higher = more cells (less growth inhibition / toxicity). The gist of the method:
(§1)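 Treatment: HCC1569 and TDF cells, 800 per well in 384-well plates with RPMI and 10% FBS, were given compounds at 10 µM for 24 h at 37 °C, in triplicate. Readout: after 3.7% formaldehyde fixation, cells were stained with a rabbit anti-H1.0 antibody, an AlexaFluor 647 secondary and DAPI. Reported values are H1.0 nuclear intensity or cell number as percent of the plate control, taken as the median of replicates, with positional smoothing for HCC1569.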

Test [2] concerns TDF. The test is described as above. The gist of the method: as §1
Test [3] concerns TDF. The test can be described thus: H1.0 immunofluorescence intensity relative to DMSO (% of DMSO); higher = stronger H1.0 induction, active = 120 or more. The gist of the method: as §1
Test [4] relates to HCC1569. Kind of test: H1.0 immunofluorescence intensity relative to DMSO (% of DMSO); higher = stronger H1.0 induction, active = 140 or more. The gist of the method:
as §1

Values joined by “and” are separate entries in the source; they are usually repeats but may differ in a detail not shown here. Identical values can stand only once. ± gives the standard deviation of the averaged measurements.
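Throughout, for H1.0 immunofluorescence intensity relative to DMSO: TDF is a line of transformed human dermal fibroblasts of mesenchymal origin.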
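Throughout, for cell number relative to DMSO: TDF denotes transformed human dermal fibroblasts of mesenchymal origin.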

Turning to `CC(=O)C(C)=O` [2,3-Butanedione], the cell number with HCC1569 [1] and with TDF [2] was 103 each time. Moreover, the H1.0 immunofluorescence intensity was 85.8 (inactive) with TDF [3] and 92.3 (inactive) in the test on HCC1569 [4].

As for `CC12CCC(=O)C=C1CCC1C2C(=O)CC2(C)C1CCC2(O)C(=O)CO` (stereo not given) [Cortisone], the cell number came out at 87.8 in the test on HCC1569 [1] and 82 in the test with TDF [2]. For the same compound, the H1.0 immunofluorescence intensity was 106 (inactive) in the test on TDF [3] and 97 (inactive) with HCC1569 [4].

Turning to `CC(=O)OCC(=O)[C@@]1(O)CC[C@H]2[C@@H]3CCC4=CC(=O)CC[C@]4(C)[C@@]3(F)[C@@H](O)C[C@@]21C`, the cell number in the test with HCC1569 [1] and in the test with TDF [2] was 103 each time. Besides, the H1.0 immunofluorescence intensity in the test on TDF [3] is 80 (inactive); in the test with HCC1569 [4] it was 104 (inactive).

With `Cc1ccccc1C(OCCN(C)C)c1ccccc1.O=C(O)CC(O)(CC(=O)O)C(=O)O` (stereo not given) [Orphenadrine citrate], the cell number was 111 in the test on HCC1569 [1] and 113 with TDF [2]. Also, the H1.0 immunofluorescence intensity in the test with TDF [3] was 91.6 (inactive); in the test with HCC1569 [4], 96.1 (inactive).

Turning to `O=C(/C=C/c1cccnc1)NCCCCC1CCN(C(=O)c2ccccc2)CC1`, the cell number in the test on HCC1569 [1] stood at 106; with TDF [2], 107. For the same compound, the H1.0 immunofluorescence intensity in the test with TDF [3] is 98.9 (inactive); with HCC1569 [4] it was 90.3 (inactive).

For `Cc1c(-c2cnccn2)ssc1=S` [Oltipraz], the figures for the cell number in the test with HCC1569 [1] and in the test on TDF [2] were 105 and 101, respectively. Further, the H1.0 immunofluorescence intensity is 97.9 (inactive) in the test on TDF [3] and 114 (inactive) with HCC1569 [4].

On to `COc1cc2ncnc(Nc3ccc(O)cc3)c2cc1OC`, for which the cell number was determined as 100 in the test with HCC1569 [1] and 115 in the test on TDF [2]. Also, the H1.0 immunofluorescence intensity in the test with TDF [3] is 89 (inactive); with HCC1569 [4] it was 96.6 (inactive).

As for `Nc1[nH]nc2nc3ccccc3nc12` [Cdk1/5 Inhibitor], the cell number came to 99.6 with HCC1569 [1] and 95.2 in the test with TDF [2]. The results for the H1.0 immunofluorescence intensity in the test with TDF [3] and with HCC1569 [4] were 104 (inactive) and 113 (inactive), respectively.

In the case of `CCCSc1ccc2nc(NC(=O)OC)[nH]c2c1` [Albendazole], the results for the cell number in the test on HCC1569 [1] and in the test with TDF [2] were 61.4 and 9.62, respectively. Besides, the results for the H1.0 immunofluorescence intensity in the test with TDF [3] and in the test with HCC1569 [4] were 149 (active) and 176 (active), respectively.

`COc1cc2c(c(OC)c1OC)-c1c(cc(OC)c(OC)c1OC)CC(C)C(C)C2` (stereo not drawn) [R(+)-Schisandrin A]: the results for the cell number with HCC1569 [1] and in the test with TDF [2] were 105 and 103, respectively. Also, the figures for the H1.0 immunofluorescence intensity in the test with TDF [3] and in the test on HCC1569 [4] were 91.6 (inactive) and 94.9 (inactive), respectively.

For `CCCC(=O)NCCc1c2n(c3ccc(OC)cc13)CCCc1ccccc1-2`, the results for the cell number in the test with HCC1569 [1] and in the test on TDF [2] were 96.8 and 109, respectively. In addition, the values for the H1.0 immunofluorescence intensity in the test with TDF [3] and in the test on HCC1569 [4] were 84.7 (inactive) and 100 (inactive), respectively.

Regarding `O=C1NC(=O)c2cc(Nc3ccc(F)cc3)c(Nc3ccc(F)cc3)cc21`, the cell number with HCC1569 [1] stood at 93.4; in the test on TDF [2] it was 110. Besides, the H1.0 immunofluorescence intensity with TDF [3] was 93.4 (inactive); in the test with HCC1569 [4] it was 133 (inactive).

For the compound `CCCCCCCCCCCCCCCCn1cc[n+](Cc2ccccc2)c1C.[I-]` [eEF-2 Kinase Inhibitor, NH125], the values for the cell number with HCC1569 [1] and in the test with TDF [2] were 36.6 and 38.9, respectively. The H1.0 immunofluorescence intensity in the test on TDF [3] was 152 (active); with HCC1569 [4], 101 (inactive).

Turning to `CCN(CC)C(=S)SSC(=S)N(CC)CC` [Tetraethylthiuram disulfide], the cell number is 97.2 with HCC1569 [1] and 54 with TDF [2]. Moreover, the results for the H1.0 immunofluorescence intensity with TDF [3] and in the test on HCC1569 [4] were 120 (inactive) and 102 (inactive), respectively.

Consider `CN(C)CCC=C1c2ccccc2CCc2ccccc21.Cl` [Amitriptyline hydrochloride], for which the cell number in the test with HCC1569 [1] and with TDF [2] was 100 in each case. The values for the H1.0 immunofluorescence intensity with TDF [3] and in the test with HCC1569 [4] were 104 (inactive) and 94.1 (inactive), respectively.

Regarding `CCCCCCN(CCCCCC)C(=O)Cc1c(-c2ccc(F)cc2)[nH]c2ccccc12` [N,N-Dihexyl-2-(4-fluorophenyl)indole-3-acetamide], the cell number in the test with HCC1569 [1] stood at 95.6; in the test with TDF [2], 102. In addition, the H1.0 immunofluorescence intensity with TDF [3] is 93.3 (inactive); in the test on HCC1569 [4], 94.3 (inactive).

Take `Cc1oncc1C(=O)Nc1ccc(C(F)(F)F)cc1` [Leflunomide]: the results for the cell number in the test with HCC1569 [1] and with TDF [2] were 103 ± 3.5 and 107 ± 3.5, respectively. Besides, the H1.0 immunofluorescence intensity in the test on TDF [3] was 97.1 (inactive); with HCC1569 [4] it was 101 (inactive).

In the case of `CCCCCCCCCC(=O)OCC(CO)OC(=O)CCCCCCCCC` (stereo not given) [1,2-Didecanoyl-glycerol (10:0)], the cell number in the test with HCC1569 [1] came out at 102; with TDF [2], 98.8. In addition, the H1.0 immunofluorescence intensity in the test with TDF [3] is 98.3 (inactive); in the test on HCC1569 [4], 101 (inactive).

For `N#CC(=C(N)Sc1ccccc1N)C(C#N)=C(N)Sc1ccccc1N`, the cell number with HCC1569 [1] was 102 and 101; in the test on TDF [2], 95.9 and 96.9. Besides, the H1.0 immunofluorescence intensity is 94 (inactive) and 88.9 (inactive) in the test with TDF [3]; 108 (inactive) and 98.1 (inactive) in the test with HCC1569 [4].

As for `COc1cc2c(CCNC(C)=O)c[nH]c2cc1Cl` [6-Chloromelatonin], the cell number in the test on HCC1569 [1] stood at 101; with TDF [2] it was 106. Besides, the H1.0 immunofluorescence intensity is 94.8 (inactive) with TDF [3] and 90 (inactive) in the test with HCC1569 [4].

`Cl.OCC1NCC(O)C(O)C1O` (stereo not given) [1-Deoxynojirimycin hydrochloride]: the values for the cell number in the test with HCC1569 [1] and in the test with TDF [2] were 97.8 and 106, respectively. Also, the H1.0 immunofluorescence intensity is 85.2 (inactive) in the test on TDF [3] and 91.8 (inactive) with HCC1569 [4].

For the compound `CCNC(=O)N1CCN(CCCC(c2ccc(F)cc2)c2ccc(F)cc2)CC1.Cl` [Amperozide hydrochloride], the results for the cell number in the test on HCC1569 [1] and in the test with TDF [2] were 94.2 and 95.8, respectively. Besides, the H1.0 immunofluorescence intensity was 97 (inactive) in the test with TDF [3] and 99 (inactive) in the test on HCC1569 [4].

Consider `O=C(NCCNCC(O)COc1ccc(O)cc1)N1CCOCC1.O=C(O)C=CC(=O)O` (stereo not given) [Xamoterol hemifumarate], for which the values for the cell number in the test on HCC1569 [1] and with TDF [2] were 104 and 98.5, respectively. Moreover, the H1.0 immunofluorescence intensity with TDF [3] was 88.7 (inactive); with HCC1569 [4], 109 (inactive).

Consider `COCCc1ccc(OCC(O)CNC(C)C)cc1.COCCc1ccc(OCC(O)CNC(C)C)cc1.O=C(O)C(O)C(O)C(=O)O` (racemic), for which the cell number was 99.5 with HCC1569 [1] and 106 in the test on TDF [2]. In addition, the H1.0 immunofluorescence intensity is 95.6 (inactive) in the test with TDF [3] and 108 (inactive) in the test with HCC1569 [4].

Regarding `Cc1oc(-c2ccccc2)nc1CCC(=O)c1ccc(CC2SC(=O)[N-]C2=O)cc1.[Na+]` (stereo not given), the cell number is 103 with HCC1569 [1] and 106 with TDF [2]. Moreover, the H1.0 immunofluorescence intensity in the test with TDF [3] was 96.4 (inactive); in the test with HCC1569 [4], 102 (inactive).

Values taken from the supplement of paper PMC7156485.
